This is an account of results in PubChem BioAssay AID2284344 (EPA ToxCast).

The AC50 is the concentration at which the activity in the assay is half-maximal.

Records with an inconclusive call do not appear. Calls of active or inactive are those of the source. Rule for the calls: active = hit-call score of the fitted dose curve at least 0.9, where 1 is the maximum; inconclusive = response in the unintended direction; inactive = score below 0.9.

This test relates to frog Peroxisome Proliferator-activated Receptor-alpha (PPARa), gene 398843. Briefly: ATG_frPPARa_EcoTox2: Attagene TRANS-FACTORIAL EcoTox-2 HepG2 Assay for frog Peroxisome Proliferator-activated Receptor-alpha (PPARa). How it is done:
ATG_EcoTox2 is a cell-based, multiplexed assay created by modifying the existing Attagene TRANS-FACTORIAL system to include a panel of nuclear receptors from some or all the following species: human (Homo sapiens), african clawed frog (Xenopus laevis), rainbow trout (Oncorhynchus mykiss), japanese medaka (Oryzias latipes), and zebrafish (Danio rerio). The ECOTOX2-FACTORIAL format uses HepG2, a human liver cell line, with measurements taken at 24 hours after chemical dosing in a 24-well plate. ATG_frPPARa_EcoTox2 is one of 29 assay components calculated in the ATG_EcoTox2 assay. It is designed to make measurements of mRNA induction, a form of inducible reporter, as detected with fluorescence intensity signals by Reverse transcription polymerase chain reaction (RT-PCR) and Capillary electrophoresis technology.The assay endpoint ATG_frPPARa_EcoTox2 was analyzed in the positive analysis fitting direction relative to DMSO as the negative control and baseline of activity. Using a type of inducible reporter, measures of mRNA for gain-of-signal activity can be used to understand the reporter gene at the transcription factor-level as they relate to the gene PPARa. Furthermore, this assay endpoint can be referred to as a primary readout, because this assay has produced multiple assay endpoints where this one serves a reporter gene function. To generalize the intended target to other relatable targets, this assay endpoint is annotated to the nuclear receptor intended target family, where the subfamily is non-steroidal.
Human liver HepG2 cells are transiently transfected with multiple reporter transcription units (MRTUs) in 6-well plates using FuGene 6 reagent (Roche; 3 ml FuGene/1 mg DNA). The MRTU constructs are regulated by a cis-regulating element (promoter). Each RTU expresses a GAL4-UAS that regulates the transcription of a nearby target reporter gene sequence. A major difference between the CIS and TRANS system is that in CIS activities of endogenous TFs are measured, whereas the TRANS assay evaluates changes in activities of exogenous, chimeric NR-Gal4 proteins. […] At the end of 24 hour incubation, total RNA was isolated using TriZol reagent (Invitrogen). The isolated RNA is then reverse-transcribed using oligo(dT) primer and Mo-MLV reverse transcriptase (Invitrogen) with DNAse I (Ambion) treatment for 30 min. The one-tenth of the produced cDNA was amplified by PCR using Taq DNA polymerase (Invitrogen) and two reporter sequence-specific primers. The PCR products were fluorescently labeled by primer extension with 6-arboxyfluorescein (6-FAM) 5'-labeled reporter sequence-specific primer (2 min at 95 C, 20 s at 68 C and 10 min at 72 C) and these products were digested with 5U of HpaI (New England Biolabs) for 2h at 37 C. The fragments were purified using Qiaquick PCR columns (Qiagen), analyzed on an ABI 3130xL genetic analyzer (Applied Biosystems) with peak positions identified by using a set of X-rhodamine (ROX)-labeled MapMarker1000 molecular weight standards (BioVentures). The raw capillary electrophoresis data was processed using Attagraph software (Attagene).
`CC(C)(Oc1ccc(C2CC2(Cl)Cl)cc1)C(=O)O` (stereo not drawn): the AC50 is 113 µM (active). For `CC(C)OC(=O)C(C)(C)Oc1ccc(C(=O)c2ccc(Cl)cc2)cc1`, the compound was classed as inactive. The same measure, in the same setting: the value for `C[C@]12C=CC(=O)C=C1CC[C@@H]1[C@@H]2C(=O)C[C@@]2(C)[C@H]1CC[C@]2(O)C(=O)CO` was “inactive”.

As to `Cc1ccc(C)c(OCCCC(C)(C)C(=O)O)c1`, the AC50 is 50 µM (active).

On to `Cc1cccc(Nc2cc(Cl)nc(SCC(=O)O)n2)c1C`, for which the AC50 is 11.9 µM (active). Same read-out and setting: the value for `CC(C)(Oc1ccc(CCNC(=O)c2ccc(Cl)cc2)cc1)C(=O)O` was 23.6 µM (active); that for `Cc1nc(-c2ccc(C(F)(F)F)cc2)sc1C(=O)NCc1ccc(OC(C)(C)C(=O)O)cc1` was 0.0823 µM (active). Consider `Cc1c(C)c2c(c(C)c1O)CCC(C)(COc1ccc(CC3SC(=O)NC3=O)cc1)O2` (stereo not drawn), for which the compound was classed as inactive. As for `CN(CCOc1ccc(CC2SC(=O)NC2=O)cc1)c1ccccn1` (stereo not drawn), the AC50 was 8.4 µM (active). Turning to `C=C(c1ccc(C(=O)O)cc1)c1cc2c(cc1C)C(C)(C)CCC2(C)C`, the result was inactive. The same measure, in the same setting: the value for `CC(c1cc2ccccc2s1)N(O)C(N)=O` (stereo not drawn) was “inactive”; that for `C[C@@H]1C[C@H]2[C@@H]3CCC4=CC(=O)C=C[C@]4(C)[C@@]3(F)[C@@H](O)C[C@]2(C)[C@@]1(O)C(=O)COP(=O)(O)O` was “inactive”. `CC(C)(Oc1ccc(Cl)cc1)C(=O)O`: the call was inactive.
